High-throughput results from PubChem.
CHX counter: Cycloheximide Counterscreen for Small Molecule Inhibitors of Shiga Toxin; cell reporter, cycloheximide protein synthesis inhibition counterscreen; max response, %; hit rate 12% among 300,000; AID 2314, 2010; in the data active = max response mostly above about 13%, no sharp cut-off; inactive = mostly below about 14%; also: read at 38.3 µM for the half of the compounds with a filed dose
Pf growth 48h: Primary qHTS for delayed death inhibitors of the malarial parasite plastid, 48 hour incubation; P. falciparum luciferase growth in erythrocytes, 48 h; Potency, µM (series often up to 28.7 µM), hits mostly inhibitors; hit rate 5.9% among 310,000; AID 504832, 2011
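In quantitative HTS format, infected erythrocytes bearing luciferase-reporter parasites were treated for a single generation at 37 C. Luminescence after adding detection reagent served as the growth measure.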
NS1 inh: qHTS Assay for Inhibitors of Influenza NS1 Protein Function; Potency, µM (top dose mostly 46.1 µM); hit rate 0.4% among 270,000; AID 2326, 2010; calls by dose curve; also: actives are rising curves; nearly all actives have a fitted effect of over 50% in size
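Growth recovery, yeast-based: influenza A NS1 expressed in S. cerevisiae causes slow growth, and suppressors are detected by OD600. The parent strain without NS1 is used as positive control.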
Sm TGR block: qHTS Assay for the Inhibitors of Schistosoma Mansoni Peroxiredoxins | Schistosoma mansoni thioredoxin glutathione reductase (TGR), Q962Y6 | purified TGR, DTNB reduction, TNB absorbance 405 nm | Potency, µM (doses to about 114 µM), hits mostly inhibitors | hit rate 3% among 360,000; also: nearly all actives have a fitted effect of over 60% in size
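TGR 20 nM + NADPH 100 uM (dispensed conc.), cpd preinc 15 min RT; start with NADPH (500 uM addition) then DTNB (15 mM addition). Kinetic TNB absorbance, 405 nm filter. Four-parameter Hill fit across titration.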
Pf growth 96h: Primary qHTS for delayed death inhibitors of the malarial parasite plastid, 96 hour incubation. Potency, µM (top dose mostly 28.7 µM), usual class: inhibitors. hit rate 6.9% among 320,000. P. falciparum luciferase reporter growth, 96 h. AID 504834, 2011
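Cell-based qHTS: luciferase-tagged P. falciparum in erythrocytes (2% hematocrit, 0.05% parasitemia final) incubated with compounds for 96 hours, 37 C, 5% CO2; luciferase detection reagent then added and luminescence measured.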
Shiga toxin inh: A qHTS for Small Molecule Inhibitors of Shiga Toxin; Vero cells, Shiga toxin protein synthesis inhibition reporter; inhibition, % at 38.7 µM; hit rate 9.2% among 290,000; in the data active = inhibition mostly above about 28%, no sharp cut-off; inactive = mostly below about 43%
A number is an active result; – = inactive; ? = inconclusive; · = no result given; [ ] = another dose, or the depositor's remark. A selection: hits, their analogues and other compounds. The true share with any hit is near 21%. Unless noted, calls follow the shape of the dose curve; as a rule, active = well fitted curve in the direction sought with a large enough effect; inconclusive = small, poorly fitted or top-dose-only effect, or another doubt; inactive = no such curve, though single readings can be large; an effect the other way counts as inactive or inconclusive.

SMILES	CHX counter	Pf growth 48h	NS1 inh	Sm TGR block	Pf growth 96h	Shiga toxin inh
Cc1ccc(NC(=O)N2CCCC2)cc1Cl	38.4	–	·	–	–	83.7
Cc1ccc(Nc2nc(=O)c3cccnc3s2)c(Br)c1	19	–	–	–	–	–
Cc1nc(NC(=O)c2ccc3c(c2)OCO3)ccc1Br	46	–	–	·	–	55
O=C(O)c1ccccc1-c1ccccc1C(=O)Nc1cccc(O)c1	–	–	–	–	?	–
CCOc1ccc(CCNC(=O)c2nn(C)c3c2CSc2ccc(C)cc2-3)cc1OCC	·	·	·	–	·	·
COc1ccc(N2C(=O)CC(Sc3ncn[nH]3)C2=O)c(OC)c1 (stereo not drawn)	–	–	–	0.28µM	–	–
OC(CC1CC12c1ccccc1-c1ncccc12)(c1ccccc1)c1ccccc1 (stereo not drawn)	–	·	–	–	0.828µM	–
Cn1c(N)c(C(=O)Nc2ccccc2F)sc1=S	9.0	–	–	–	–	–
Cc1ccc(-n2c(CCC(=O)O)ccc2-c2cccs2)cc1	25.1	–	–	12.6µM	·	97.2
O=C(Nc1cc([N+](=O)[O-])ccc1C(=O)Nc1cccnc1)c1ccccc1	–	?	–	–	?	–
COCCNC(=O)c1n[nH]c2ccccc12	31	–	·	–	–	–
O=C(NCc1cccs1)C1CCN(C(=O)N2CCOc3ccccc32)CC1	·	·	·	–	·	·
COc1ccc(OCCCn2c(=O)oc3ccccc32)cc1	19	–	–	–	–	–
O=c1cc(-c2ccccc2)c2ccc(O)c(CN3CCCCC3)c2o1	–	10µM	?	–	–	–
CC(=O)c1ccc(Nc2nc(=O)c3cccnc3s2)cc1	39	–	–	–	·	70
COc1cccc2c1C(=O)c1c(O)c3c(c(O)c1C2=O)C[C@](O)(C(C)=O)C[C@H]3O[C@@H]1C[C@@H](N)[C@@H](O)[C@@H](C)O1	·	0.93µM	·	–	1.2µM	·
c1coc(CNc2nc3nonc3nc2NCc2ccco2)c1	–	–	–	50µM	–	–
Cc1ccc(S(=O)(=O)c2nnn3c2nc(NC(C)C)c2sccc23)cc1	·	·	·	–	·	·
Fc1cccc(CSc2nnc3c(n2)[nH]c2ccccc23)c1	19	?	–	–	?	–
O=Cc1ccc(-c2ccc(C(=O)O)cc2)o1	35	–	–	–	–	88
Fc1ccc(OCCCn2ccnc2)cc1	–	–	–	–	?	–
Cc1nn(-c2ccc(N3CCOCC3)nn2)c(C)c1CCC(=O)N1CCN(C)CC1	–	–	–	–	?	–
CCOC(=O)C1(Cc2ccccc2Cl)CCN(C(=O)CN2CCOC2=O)CC1	42.6	–	–	–	–	74.7
CC1CCc2cc(F)ccc2N1C(=O)CSc1nnc2c(n1)[nH]c1ccccc12 (stereo not drawn)	–	1.5µM	–	–	?	–
CC(=O)Nc1ccc(C(=O)NN2C(=O)c3ccccc3C2=O)cc1	–	–	·	–	–	–
SMILES	CHX counter	Pf growth 48h	NS1 inh	Sm TGR block	Pf growth 96h	Shiga toxin inh
O=C(COc1ccccc1)Nc1nnc(-c2ccccc2)o1	–	·	–	–	–	–
Cc1ccc(C(=O)NCCC2=CCCCC2)cc1S(=O)(=O)N1CCCCC1	·	12µM	·	–	4.7µM	·
O=C(Nc1ccnn1C1CCN(C/C=C/c2ccccc2)CC1)C1CCCC1	–	13µM	–	–	?	–
O=C(c1cc(Cl)nc2ccccc12)N1CCN(Cc2ccc3c(c2)OCO3)CC1	·	?	·	–	–	·
COc1cccc(C(=O)OCc2ccccc2C#N)c1O	21	·	–	–[11.4 µM]	–	–
Cc1ccc(N(CC(=O)NC(C)(C)C)C(=O)CS(=O)CC(=O)Nc2ccc(F)cc2)cc1 (stereo not drawn)	–	–	–	?	–	–
CCOC(=O)N1CCN(c2nc3ccccn3c(=O)c2C=O)CC1	–	0.29µM	–	–	0.83µM	–
Cc1cccc(Nc2nc(N)nc(CN3CCN(C)CC3)n2)c1	–	–	–	–	·	–
COc1ccc(C(=O)N2CCOC2CNC(=O)C(=O)NCc2ccc(Cl)cc2)cc1 (stereo not drawn)	–	–	·	–	–	–
O=C(Nc1cccnc1)c1cccs1	–	–	–	–	–	–
COc1cccc(CNCCCSc2nnnn2C)c1OC	·	·	·	–	·	·
O=Cc1c(Sc2ccccc2)nc2ccccn2c1=O	–	·	–	–	7.4µM	–
COc1ccc(OC)c(CCNC(=O)CSc2ccsc2[N+](=O)[O-])c1	–	?	·	–	–	–
CCOc1ccc(S(=O)(=O)N2CCCCC2)cc1NC(=O)CN1C(=O)NC(CC)(c2ccccc2)C1=O (stereo not drawn)	–	4.7µM	–	–	12µM	–
CN(C)C(=O)COc1ccc(Br)cc1	–	–	–	–	–	–
CCC(CC)C(=O)N1CCCC(c2nc(-c3cccs3)no2)C1 (stereo not drawn)	–	–	–	–	·	61
CC(c1nccs1)N(C)C(=O)c1ccc(OC2CCN(CCc3ccccc3)CC2)cc1 (stereo not drawn)	–	?	–	–	–	–
COc1cc(NC(=S)NC2CC(C)(C)NC(C)(C)C2)c(OC)cc1Cl	–	?	–	–	?	–
CC(C)c1ccc(NC2CCCN(C(=O)c3cccc4nccnc34)C2)cc1 (stereo not drawn)	–	–	–	–	4.7µM	–
CC(=O)Nc1ccc(/C=C(\C#N)C(=O)NCc2ccccc2)cc1	–	–	–	–	–	–
COc1ccccc1C(=O)N(Cc1ccc(Cl)cc1)C1CCS(=O)(=O)C1 (stereo not drawn)	–	–	–	–	11.7µM	–
Cc1cc(C)cc(NS(=O)(=O)c2ccc3[nH]cc(C(=O)NCc4ccco4)c(=O)c3c2)c1	–	?	–	39.8µM	–	–
Cc1cccc(-n2cc(CN3CCCN(C=O)CC3)c(-c3cccc(F)c3)n2)c1	24	?	–	–	–	52
COc1ccccc1-n1c(SCC(=O)Nc2ccc(NC(C)=O)cc2)nc2c([nH]c3ccccc32)c1=O	–	–	?	–	13µM	–
Cc1ccc2nc(NC(=O)COc3ccc(F)cc3)sc2c1	·	·	·	–	·	·
Cc1ccc(NC(=O)N2CCN(C(=O)c3ccco3)CC2)cc1Cl	–	?	–	–	–	–
COc1ccc(Nc2nnc(SCc3cn4c(C)cccc4n3)s2)cc1	–	?	–	–	?	–
COc1cccc(C(=O)NC(=S)Nc2ccccc2N2CCOCC2)c1	–	–	–	–	?	–
COc1ccc(C(=O)COC(=O)CCCn2c(=O)oc3ccccc32)cc1	–	–	–	–	–	–
